Bioassay records as filed in PubChem.
KCNH2 WT inh: blocks the wildtype human KCNH2 potassium channel; Q12809; U2OS, BacMam KCNH2, thallium flux FluxOr; stronger effect = lower value; activity change, % at 1.84 µM; actives 0.37% (n = 340,000); AID 720551;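 active = maximum activity change below -70%; inconclusive = maximum activity change between -70% and -50%; inactive = maximum activity change above -50%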; note: % is set by controls: 0 for no effect and ±100 for the full control effect
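U2OS cells were transduced with wild-type KCNH2 virus (2.03 x 10^8 / mL) for 4 h at room temperature, then cultured overnight at 37 C. Thallium flux was read with FluxOr dye. Rate constants were normalized to DMSO controls.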
BCR signal inh: inhibitors of chronic active B-cell receptor signaling | actives 0.05% (n = 340,000) | AID 493014 | ABC-DLBCL IkBa-CBG/CBR reporter, luminescence ratio, 4 h | Potency, µM (top dose mostly 46.1 µM), for the others: top-dose activity change, negative = inhibition, most hits filed as inhibitors; active = well fitted inhibition curve with a large enough effect in the signal ratio, with a control signal flat, not every such curve was filed as active; inconclusive = small, poorly fitted or top-dose-only effect, or effect the other way, or a change in a side signal; the % refers to the signal ratio;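 note: potency is the fitted concentration of half-maximal effect; plate controls were basal doxycycline-induced cells for no effect and cells given 10 µM MG132 for full effect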
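Doxycycline induced both beetle luciferases in TMD8 lymphoma cells; IKK-driven degradation limits the IkappaBalpha-fused green signal, while red luminescence normalises for cell number and nonspecific effects. Compounds tested up to 46 uM, 4 hrs.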
ClpP mod: qHTS Assay for Activators of ClpP; actives 1.9% (n = 340,000); purified B. subtilis ClpP, FRET peptide cleavage, 20 min; Potency, µM (series often up to 57.5 µM), inactives show top-dose activity change, negative = active; ATP-dependent Clp protease proteolytic subunit (Bacillus subtilis (strain 168)), P80244; active = well fitted falling curve with a large enough effect; inconclusive = small, poorly fitted or top-dose-only effect; inactive = no such curve, though single readings can be large or run the other way; note: potency is the fitted concentration of half-maximal effect; the source files actives as falling curves though it sought activators and does not explain the sign; nearly all actives have a fitted effect of over 65% in size
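Buffer: 100 mM Tris/HCl pH8, 100 mM KCl, 0.05% low protease BSA, 2.5% glycerol, 0.01% Tween-20. ClpP 10 microg/mL final; 20 min RT; delta FRET normalized to ADEP and DMSO controls.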
KCNH2 3.1 block: KCNH2 3.1 (human) potassium channel inhibition. U2OS KCNH2 3.1, thallium flux FluxOr; stronger effect = lower value. activity change, % (tested at about 1.8 µM). actives 0.95% (n = 340,000);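 active = maximum activity change below -70%; inconclusive = maximum activity change from -70% to -50%; inactive = maximum activity change above -50%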;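 note: thallium influx rate constant from kinetic fluorescence after stimulation buffer; % is set by controls: 0 for no effect and ±100 for the full control effect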
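Normalized rate constant (relative to positive and negative DMSO controls) derived from a 2 min kinetic fluorescence read after stimulation; U2OS cells expressing the 3.1 isoform via virus at 1.77 x 10^8 /mL.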
ALOX12 inh: ALOX12 (human) lipoxygenase inhibition; purified 12hLO, xylenol orange hydroperoxide absorbance; Potency, µM (doses to about 108 µM), without a hit: at the highest dose activity change, negative = inhibition, usual class: inhibitors; actives 1.1% (n = 580,000); AID 1671190; active = well fitted inhibition curve with a large enough effect; inconclusive = small, poorly fitted or top-dose-only effect, or another doubt; inactive = no such curve, though single readings can be large or run the other way; note: potency is the fitted concentration of half-maximal effect; % is set by controls: 0 for no effect and ±100 for the full control effect
Target sequence (P18054 whole entry, looked up): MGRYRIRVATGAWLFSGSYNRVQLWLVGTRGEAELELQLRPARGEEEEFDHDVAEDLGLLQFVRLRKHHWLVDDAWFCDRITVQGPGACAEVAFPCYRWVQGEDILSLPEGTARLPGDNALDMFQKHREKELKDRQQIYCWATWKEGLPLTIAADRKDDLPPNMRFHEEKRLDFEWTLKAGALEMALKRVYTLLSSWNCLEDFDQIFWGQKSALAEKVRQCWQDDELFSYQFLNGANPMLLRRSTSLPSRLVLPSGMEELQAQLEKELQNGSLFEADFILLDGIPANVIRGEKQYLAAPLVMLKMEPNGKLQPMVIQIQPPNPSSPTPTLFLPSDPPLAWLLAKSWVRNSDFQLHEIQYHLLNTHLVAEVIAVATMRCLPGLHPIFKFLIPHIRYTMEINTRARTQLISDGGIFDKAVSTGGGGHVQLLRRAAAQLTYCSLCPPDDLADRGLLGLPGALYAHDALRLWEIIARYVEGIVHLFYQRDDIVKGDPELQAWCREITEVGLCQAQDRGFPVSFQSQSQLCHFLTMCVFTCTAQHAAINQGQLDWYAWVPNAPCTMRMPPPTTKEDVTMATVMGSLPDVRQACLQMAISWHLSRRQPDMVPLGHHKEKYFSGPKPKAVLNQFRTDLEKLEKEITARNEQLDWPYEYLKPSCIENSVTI
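Purified human 12hLO (150 nM final) in 25 mM Hepes, 0.01% Triton X-100, pH 7.0 was preincubated 15 min at room temperature with compound. Then 40 uM arachidonic acid was added, 30 min. Hydroperoxide was read by Fe-XO absorbance ratio 573/405 nm.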
LDHA inh: LDHA (human) enzyme inhibition | P00338 | purified LDHA, NADH/diaphorase-resazurin fluorescence; stronger effect = lower value | activity change, % (values are at about 110 or 230 µM) | actives 0.15% (n = 480,000); in the data active = activity change below about -30%; inconclusive = mostly about -25% to -30%;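 note: plate controls were DMSO wells for no effect and wells without enzyme for full effect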
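Human LDH5 (2 nM) was incubated with 0.06 mM NADH and 0.2 mM pyruvate for 5 min at room temperature in Tris pH 7.4. Remaining NADH was coupled through diaphorase/resazurin, and resorufin fluorescence was read at 0 and 20 min.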
Active calls of the source: *; ? = inconclusive; . = no result shown; ! = not active in a repeat; [ ] = dose if it differs, or a comment. Most compounds without a hit are left out; they make up all but 3% or so of the library.

SMILES	KCNH2 WT inh	BCR signal inh	ClpP mod	KCNH2 3.1 block	ALOX12 inh	LDHA inh
Cc1cccc(-c2c3c(=O)n(C)c(=O)n(C)c3cn2CCO)c1	-1	-2%	28µM*	-11	?	2
COc1ccc(/C=N/NC(=S)Nc2ccccc2)cc1	5	?	-2%	-13	50µM*	-11
CC(=O)N1CCC(C(=O)N2CCC3(CC2)NC(=O)N(c2ccccc2)N3)CC1	.	.	.	.	1.6µM*	.
Cn1nc(C(F)(F)F)c(Br)c1C(=O)Nc1sc2c(c1C#N)CCC2	.	.	.	.	?	-1
O=C1c2cccc3cccc(c23)C(=O)N1c1ccc(O)cc1	12	-13%	-5%	13	-8%	-21
COc1ccc(C(=O)OCC(=O)Nc2ncc([N+](=O)[O-])s2)cc1OC	1	?	0%	1	35µM*	1
COc1cccc(C(=O)C2CCCN(Cc3cccn3-c3ccccn3)C2)c1 (stereo not drawn)	?	3%	.	-101*	-7%	-1
CC(=O)Nc1ccc(/C=N/NC(=O)c2cc3cc(C)ccc3nc2C)cc1	5	0%	-1%	-2	20%	-2
CC(NC(=O)c1nccnc1N)c1ccc(F)cc1 (stereo not drawn)	.	.	.	.	11%	1
Cc1cccc2sc(NC(=O)C3CCN(S(=O)(=O)c4cc([N+](=O)[O-])ccc4Cl)CC3)nc12	-11	?	-4%	3	40µM*	8
O=C(O)c1ccccc1NS(=O)(=O)c1cccc2nsnc12	4	1%	0%	-2	-6%	-1
Cn1c(-c2ccc(Cl)nc2)nc2ccccc21	0	2%	3%	-14	6%	-8
Cc1ccc(CNC(=O)c2cc3c(s2)-c2cc(C)sc2CC3)cc1	.	.	.	.	?	1
Nc1cc2sc(-c3ccc(C(=O)O)cc3)nc2cc1Cl	-20	?	4.5µM*	2	-21%	7
O=S(=O)(c1ccccc1)N1CCC(N2CCCCCC2)CC1	12	-20%	-1%	-4	4.5µM*	-6
Cc1occc1C(=O)N(C)CC1CCCN(CCc2ccc(Cl)cc2)C1 (stereo not drawn)	11	.	-2%	-72*	45µM*	-5
C=CCOc1cccc(C2C(C(=O)c3ccco3)=C(O)C(=O)N2Cc2ccncc2)c1 (stereo not drawn)	-3	7%	0%	.	?	4
Cc1[nH]c(=O)nc(SCc2cccc(Cl)c2)c1C#N	-4	19%	.	9	?	-16
CCC(CC)C(=O)Nc1c2c(nn1-c1ccc(F)cc1)CS(=O)(=O)C2	3	5%	.	-81*	0%	2
O=[N+]([O-])c1ccc(NCCNCCOc2nonc2-c2ccccc2)c([N+](=O)[O-])c1	-46	2%	16µM*	-93*	-1%	2
COc1ccc(-c2noc([C@@H](C)NC(=O)C3CCCC3)c2C(=O)O)cc1	.	.	.	.	3%[176 µM]	.
CC1CN(C)C(C)C/C1=N/Oc1ccccc1[N+](=O)[O-] (stereo not drawn)	7	1%	.	9	-15%	6
COc1ccc2ccccc2c1/C=N/n1cnnc1	3	-2%	-10%	11	0%	0
COc1ccc(C(=O)/C=C/c2cccc(O)c2)cc1	.	.	.	.	?	10
C[N+](C)(C)C/C=C1/COCO1	18	4%	-3%	4	11µM*!	-9
SMILES	KCNH2 WT inh	BCR signal inh	ClpP mod	KCNH2 3.1 block	ALOX12 inh	LDHA inh
CC(=O)Nc1ccc(N/C(N)=N/c2nc(C)cc(C)n2)cc1	-2	0%	.	1	-4%	-13
N#Cc1ccc(-c2csc(-c3ccsc3)n2)cc1	.	.	.	.	?	-12
CN(CCC(N)=O)C(=O)C1CCCN1S(=O)(=O)c1ccc(F)cc1 (stereo not drawn)	.	.	.	.	2%	.
NC(=O)COC(=O)c1cc(-c2ccco2)nc2ccccc12	14	?	.	-3	28µM*	-18
N#CCC(=O)N/N=C/c1ccc(Sc2nc3ccccc3s2)o1	0	?	-6%	2	-4%	-48*
Cc1ccc(C(=O)NNC(=S)NC(=O)COc2ccccc2)cc1	21	?	-6%	11	?	-3
Cc1[nH]c2ccccc2c1C(=O)COC(=O)c1ccccc1O	-7	?	3.5µM*	5	?	-6
COc1ccc2cc(CN(CC3CCCO3)S(=O)(=O)c3ccc(C(C)=O)cc3)c(=O)[nH]c2c1 (stereo not drawn)	-8	27%	-14%	-6	-9%	-7
CC(C)Oc1ccc(Cn2c(-c3ccco3)n[nH]c2=S)cc1	-15	0%	28µM*	-8	?	-10
Cc1ccccc1CC(=O)N1CCCn2cc(-c3cccc(C#N)c3)nc21	.	.	.	.	15%	.
O=C(Cn1cnc2ccccc2c1=O)c1ccc2ccccc2c1	-9	.	32µM*	4	26%	-7
Fc1ccc(NC(=S)NCc2ccc3c(c2)OCO3)cc1	2	6%	-7%	-71*	?	-9
O=C(CC12CC3CC(CC(C3)C1)C2)NC(=S)NCc1ccco1	-16	1%	0%	-15	28µM*	-6
C=C(C)CN(CC)C(=O)Cc1cccs1	.	.	.	.	-32%	10
Cc1cc(C)nc(/N=C(\N)Nc2ccc(-c3ccccc3)cc2)n1	32	7%	-1%	-80*	-24%	-7
CC1(C)Cc2c(C#N)c(N3CCOCC3)nc(-c3ccccc3)c2CO1	-4	2%	35µM*	0	?	-4
Cc1cc(C)c2nc(N3C(=O)C(O)=C(C(=O)c4ccco4)C3c3cccc(O)c3)sc2c1 (stereo not drawn)	2	?	0%	-5	25µM*	-4
COc1ccc2c(c1)[nH]c1c(=O)n(Cc3ccccn3)cnc12	-16	?	-8%	1	0%	-1
CCOC(=O)c1c(C)[nH]c(C)c1C(=O)COC(=O)c1ccccc1O	-1	-18%	1%	-15	?	-3
COc1ccc(C(=O)C[n+]2ccccc2Cl)cc1	.	.	-21%	.	.	.
COc1ccc(CO/N=C/c2cc(OC)c(OC)c(OC)c2)cc1F	.	.	.	.	32%	2
Cc1nc(-c2ccc(CNC(=O)c3ccc4nc[nH]c4c3)cc2)cs1	.	.	.	.	11%	7
c1csc(CNCc2ccncc2)c1	2	-21%	.	15	?	-2
COc1ccc(NC(=O)c2oc3c(c2C)-c2nn(Cc4ccccc4Cl)cc2CC3)cc1OC	.	.	-9%	.	?	23
COc1ccc(CC(=O)NC(c2cccs2)C(C)C)c(OC)c1OC (stereo not drawn)	.	.	.	.	?	0
CC(C)c1ccc(CNc2ccc(N3CCOCC3)cc2)cc1	-131*	9%	-20%	-175*	-25%	9
CCN(C(=O)c1ccco1)c1nc(-c2ccccc2)cs1	.	.	.	.	-10%	-34*
Nc1cccc(OCc2ccccc2)c1	.	.	.	.	?	2
